# According to PubChem BioAssay (NCATS):
# Inconclusive results are not listed. Entries that show only a call come without a potency. A number with no mark means an inactive call. The source made the active and inactive calls. Calls follow the shape of the dose curve; as a rule, active = well fitted cell-killing curve with a large enough effect; inconclusive = small, poorly fitted or top-dose-only effect, or effect the other way; inactive = no such curve, though single readings can be large or run the other way.
# Columns and labels:
# [1] = Viability qHTS for spleen associated tyrosine kinase inhibitor (SYKi) naive MV4-11 cells (AID 1963823); also: nearly all actives have a fitted effect of over 40% in size
# Summary of the method: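 Luminescence from CellTiter-Glo, developed 10 min at room temperature, gave viability of MV4-11 cells never exposed to SYK inhibitor. Cells (500/well) had been incubated with compounds for 72 hr under standard culture conditions.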
# [2] = Viability qHTS for spleen associated tyrosine kinase inhibitor (SYKi) drug resistant MV4-11 cells (AID 1963824); also: nearly all actives have a fitted effect of over 35% in size
# Summary of the method: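 SYK-inhibitor-resistant MV4-11 AML cells were seeded at 500 per well onto compound and cultured 72 hours (37 °C, 5% CO2). CellTiter-Glo was then added, and after 10 min at room temperature, luminescence gave viability.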
# Potency is read from the fitted curve at half-maximal effect.
Structure (SMILES),viability (% of control) [1],"viability, % of control [2]",Potency [1],Potency [2]
C[C@@H]1CC[C@]2(C(=O)O[C@@H]3O[C@H](CO)[C@@H](O)[C@H](O)[C@H]3O)CC[C@]3(C)C(=CCC4[C@@]5(C)C[C@@H](O)[C@H](O)[C@@](C)(C(=O)O[C@H]6[C@H](O)C[C@@]7(C)C(CC[C@]8(C)C7CC=C7[C@H]9[C@](C(=O)O[C@@H]%10O[C@H](CO)[C@@H](O)[C@H](O)[C@H]%10O)(CC[C@@H](C)[C@@]9(C)O)CC[C@]78C)[C@@]6(CO)C(=O)O)C5CC[C@]43C)[C@@H]2[C@]1(C)O (stereo partly drawn),65.2% [at 9.25 µM],103% [at 9.25 µM],,
C=C1C(=O)O[C@H]2C[C@@H](C)[C@@H]3CCC(=O)[C@@]3(C)C[C@H]12,,,4.11 µM (active),2.59 µM (active)
C/C=C1/[C@H](O[C@@H]2O[C@H](CO)[C@@H](O)[C@H](O)[C@H]2O)OC=C(C(=O)OC)[C@H]1CC(=O)O[C@@H]1O[C@H](CO)[C@@H](O)[C@H](O)[C@H]1O,,,inactive,inactive
O=C(OCC(O)CO[C@@H]1O[C@H](C(=O)O)[C@@H](O)[C@H](O)[C@H]1O)c1ccccc1 (stereo partly drawn),,,inactive,inactive
CO[C@H]1/C=C/O[C@@]2(C)Oc3c(C)c(O)c4c(O)c(c(/C=N\N5CCN(C6CCCC6)CC5)c(O)c4c3C2=O)NC(=O)/C(C)=C\C=C\[C@H](C)[C@H](O)[C@@H](C)[C@@H](O)[C@@H](C)[C@H](OC(C)=O)[C@@H]1C,,,18.6 µM (active),11.8 µM (active)
C=C1C(=O)O[C@H]2C1CCC(C)=C1C(=O)C=C(C)[C@@]12O (stereo partly drawn),,,7.31 µM (active),8.2 µM (active)
CC/C=C\CC1C(CC(=O)O)CCC1OC1OC(CO)C(O)C(O)C1O (stereo not drawn),,,inactive,inactive
Cc1cc2nc(NCCCO)n(CC(=O)c3cc(C(C)(C)C)c(O)c(C(C)(C)C)c3)c2cc1C,,,8.2 µM (active),8.2 µM (active)
COc1cc2nc(C3CC3)nc(N3CCN(c4ccccc4OC)CC3)c2cc1OC,,,16.4 µM (active),14.6 µM (active)
CC(O)/C=C/C1(O)C(C)C(O[C@@H]2O[C@H](CO)[C@@H](O)[C@H](O)[C@H]2O)C(O)CC1(C)C (stereo partly drawn),,,inactive,inactive
O=C(/C=C/c1ccc(O)c(O)c1)O[C@@H]1[C@@H](O)[C@H](OC2CCCCC2O)O[C@H](CO)[C@H]1O (stereo partly drawn),,,inactive,inactive
C=CC(C)(C)c1[nH]c2ccccc2c1C[C@@H]1NC(=O)[C@H](C)NC1=O,,,inactive,inactive
CC1(C)[C@@H](O)CC[C@]2(C)[C@H]3CC=C4[C@@H]5C[C@](C)(C(=O)O)CC[C@]5(C)CC[C@@]4(C)[C@]3(C)CC[C@@H]12,,,inactive,inactive
CC1(C)C2CC[C@]3(C)C(C(=O)C=C4[C@H]5C[C@@](C)(C(=O)O)CC[C@]5(C)CC[C@]43C)[C@@]2(C)CC[C@@H]1O (stereo partly drawn),,,inactive,inactive
COc1cc(C(=O)OC[C@@]2(O)CO[C@@H](O[C@H]3[C@H](Oc4ccc(C(=O)O)cc4OC)O[C@H](CO)[C@@H](O)[C@@H]3O)[C@@H]2O)ccc1O,,,inactive,inactive
CC(=O)Nc1cccc2c1c(Sc1ccc(Cl)cc1)c(C)n2CC(=O)O,,,inactive,inactive
CC(=O)c1c(OCCN2CCCCC2)c(OCCC(C)c2ccc(F)cc2)c2oc(C)nc2c1C (stereo not drawn),,,10.3 µM (active),7.31 µM (active)
COc1cc(O)cc(C)c1C(=O)O[C@@H]1[C@H](O)[C@@H](CO)O[C@H]1n1ccc(=O)[nH]c1=O,,,2.82 µM (active),2 µM (active)
NS(=O)(=O)c1ccc(N=Nc2c(O)[nH]c3ccc(Br)cc23)cc1,,,0.13 µM (active),1.03 µM (active)
C/C=C/[C@@H]1C=C[C@@H]2C[C@H](C)CC[C@H]2[C@]1(C)/C(O)=C1/C(=O)[C@@H](CO)N(C)C1=O,,,14.3 µM (active),16.1 µM (active)
Cc1cncc2cccc(S(=O)(=O)N3CCCNC[C@@H]3C)c12,,,3.66 µM (active),9.2 µM (active)
O=C(Nc1ccn[nH]1)c1c(F)cccc1F,,,inactive,inactive
CC1=C(CCC(C)O[C@@H]2O[C@H](CO)[C@@H](O)[C@H](O)[C@H]2O)C(C)(C)CCC1=O (stereo partly drawn),,,inactive,inactive
N#Cc1cc(-c2n[nH]c(-c3ccncc3)n2)ccn1,,,inactive,inactive
C[C@@H]1O[C@@H](O[C@H]2[C@H](O)[C@@H](O)[C@H](OC[C@H]3O[C@@H](OC(=O)[C@]45CCC(C)(C)C[C@H]4C4=CCC6[C@@]7(C)C[C@@H](O)[C@H](O)[C@@](C)(CO)C7[C@H](O)C[C@@]6(C)[C@]4(C)CC5)[C@H](O)[C@@H](O)[C@@H]3O)O[C@@H]2CO)[C@H](O)[C@H](O)[C@H]1O (stereo partly drawn),86.1% [at 9.25 µM],79.5% [at 9.25 µM],,
OC[C@H]1O[C@@H](Oc2cc(O)c3c(c2)O[C@@H](c2ccc(O)cc2)[C@H](O)C3)[C@H](O)[C@@H](O)[C@@H]1O,,,inactive,inactive
COc1cc(/C=C/C(=O)OC2CC(C)=C(C(=O)O)/C2=C/CO[C@@H]2O[C@H](CO)[C@@H](O)[C@H](O)[C@H]2O)ccc1O (stereo partly drawn),,,inactive,inactive

Structure (SMILES),viability (% of control) [1],"viability, % of control [2]",Potency [1],Potency [2]
C[C@@H](CN1CCC(n2c(=O)[nH]c3cc(Cl)ccc32)CC1)NC(=O)c1ccc2ccccc2c1,,,20.6 µM (active),11.6 µM (active)
Cc1cc(C)c(S(=O)(=O)N(Cc2ccc(-c3cccc(S(C)(=O)=O)c3)cc2)Cc2ccc(C(F)(F)F)o2)c(C)c1,,,inactive,0.0461 µM (active)
CC1CC2(O)OC(=O)C3=C2C(CCC3)[C@@]12C[C@@H](c1ccoc1)OC2=O (stereo partly drawn),,,0.321 µM (active),inactive
COc1cc(O)c2c(c1)C1OC1C[C@H](O)[C@H](O)C(=O)/C=C\C[C@H](C)OC2=O (stereo partly drawn),,,3.26 µM (active),4.61 µM (active)
C=C1C(=O)O[C@@H]2C[C@@]3(C)CCC[C@H](C)C3=C[C@H]12,,,13 µM (active),7.31 µM (active)
CCN1CCN(Cc2ccc(-c3cc4c(NC(C)c5ccccc5)ncnc4[nH]3)cc2)CC1 (stereo not drawn),,,0.92 µM (active),1.3 µM (active)
CC1=CC(=O)CC(C)(CO)C1(O)/C=C/C(C)O[C@@H]1O[C@H](CO)[C@@H](O)[C@H](O)[C@H]1O (stereo partly drawn),,,inactive,inactive
COc1ccc2c(c1)[C@@H]1C[C@]1(C(=O)N1[C@@H]3CC[C@H]1CN(C)C3)Cn1c-2c(C2CCCCC2)c2ccc(C(=O)NS(=O)(=O)N(C)C)cc21,,,11.6 µM (active),7.31 µM (active)
O=C1NC2CCc3nc4ccccc4c(=O)n3C2=Nc2ccccc21 (stereo not drawn),,,inactive,inactive
C=C(C(=O)O[C@H]1C/C(C)=C/CC/C(CO)=C/[C@H]2OC(=O)C(=C)[C@H]12)C(O)CO (stereo partly drawn),,,2.02 µM (active),0.904 µM (active)
O=C(O[C@H]1[C@@H]2C[C@@H]3OC[C@](O)([C@@H]1Cl)[C@H]2C(O[C@@H]1O[C@H](CO)[C@@H](O)[C@H](O)[C@H]1O)O3)c1ccc(O)c(O)c1 (stereo partly drawn),,,inactive,inactive
CC(=C\C(C)O)/C=C(\C)C(=O)CC1CC(CC(N)=O)CC(=O)O1 (stereo not drawn),,,inactive,inactive
CN(C)CC1CCn2c(c(C3=C(c4cn(C)c5ccccc45)C(=O)NC3=O)c3ccccc32)C1 (stereo not drawn),,,1.46 µM (active),2.91 µM (active)
Nc1ncnc2c1ncn2CCNCCCCCO,,,inactive,inactive
O=C(OC[C@H]1O[C@@H](Oc2ccccc2CO)[C@H](O)[C@@H](O)[C@@H]1O)c1ccccc1,,,inactive,inactive
C=CC1(C)C=C2C(=O)CC3C(C)(C)CCCC3(C(=O)O)C2(O)CC1 (stereo not drawn),,,inactive,inactive
C=C1[C@@H]2[C@H]3OC(=O)C(=C)[C@@H]3CC[C@@](C)(O)[C@@H]2C[C@@H]1O[C@@H]1O[C@H](CO)[C@@H](O)[C@H](O)[C@H]1O,,,inactive,inactive
COC(=O)C1=C[C@@H](O)[C@@H](O)[C@H](O[C@@H]2O[C@H](COC(=O)/C=C/c3ccccc3)[C@@H](O)[C@H](O)[C@H]2O)C1,,,inactive,inactive
Cc1ccc(-c2c(-c3nn(C)c4ncnc(N5CCC(N6CCCCC6)C5)c34)cnn2C)cc1 (stereo not drawn),,,16.4 µM (active),inactive
CC1(C)C2CC(OC3OC(COC4OCC(O)(CO)C4O)C(O)C(O)C3O)C1(C)CC2O (stereo not drawn),,,inactive,inactive
CC(=O)N[C@H](Cc1ccc2ccccc2c1)C(=O)N[C@H](Cc1ccc(Cl)cc1)C(=O)N[C@H](Cc1cccnc1)C(=O)N[C@@H](CO)C(=O)N[C@@H](Cc1ccc(O)cc1)C(=O)N[C@H](CCCNC(N)=O)C(=O)N[C@@H](CC(C)C)C(=O)N[C@@H](CCCN=C(N)N)C(=O)N1CCC[C@H]1C(=O)N[C@H](C)C(N)=O,,,inactive,inactive
C=C1/C(=C/C=C2\CCC[C@]3(C)[C@@H]([C@H](C)/C=C/[C@H](O)C4CC4)CC[C@@H]23)C[C@@H](O)C[C@@H]1O,,,0.0326 µM (active),0.731 µM (active)
CC1(C)O[C@@]2(C)CC[C@@H]1C[C@@H]2OC1OC(CO)C(O)C(O)C1O (stereo partly drawn),,,inactive,inactive
C=C[C@H]1[C@H](O[C@@H]2O[C@H](CO)[C@@H](O)[C@H](OC(=O)/C=C/c3ccc(O)c(OC)c3)[C@H]2O)OC=C2C(=O)OCC[C@]21O,,,inactive,inactive
CC1COC2(OC3CC4C5CC(O[C@@H]6O[C@H](C)[C@@H](O[C@@H]7O[C@@H](C)[C@H](O)[C@@H](O)[C@H]7O)[C@H](O)[C@H]6O)C6CC(O)CCC6(C)C5CCC4(C)C3C2C)C(O)C1 (stereo partly drawn),,,inactive,inactive
CC1C(=O)OCC2=CC[N+]3([O-])CCC(OC(=O)C(C)(O)C1(C)O)C23 (stereo not drawn),,,inactive,inactive
C[C@H](O)[C@H](O)[C@H]1CNc2nc(N)[nH]c(=O)c2N1,,,inactive,inactive
